Compound activity deposited in PubChem by NMMLSC.
RGS4-Gao reg: human RGS4-Galphao interaction regulation. Multiplexed bead flow cytometry, RGS4-Galphao binding; actives lie on both sides. P09471. actives 0.33% (n = 220,000). binding response (% of control), % at 10 µM; in the data active = binding response below about 49% or above about 150%; inactive = in between;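 also: fluorescent Galphao activated with aluminum fluoride binding bead-coupled RGS4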
Target sequence (P09471 whole entry, looked up): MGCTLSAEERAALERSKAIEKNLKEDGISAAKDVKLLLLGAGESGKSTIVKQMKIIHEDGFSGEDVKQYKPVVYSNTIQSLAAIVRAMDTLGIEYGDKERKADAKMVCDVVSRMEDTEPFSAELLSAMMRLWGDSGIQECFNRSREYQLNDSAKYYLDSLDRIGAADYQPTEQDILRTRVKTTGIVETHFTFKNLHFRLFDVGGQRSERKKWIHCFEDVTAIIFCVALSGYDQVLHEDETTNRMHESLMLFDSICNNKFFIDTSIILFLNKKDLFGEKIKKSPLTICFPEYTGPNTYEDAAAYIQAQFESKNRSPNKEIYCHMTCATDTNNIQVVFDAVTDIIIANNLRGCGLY
RGS16-Gao HTS: modulates binding between human RGS16 and Galphao; actives 0.38% (n = 220,000); binding response (% of control), % at 10 µM; O15492+P09471; AID 1441; bead-based flow cytometry RGS16-Galphao binding, fluorescence; actives lie on both sides;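 also: Galphao activated by GDP with aluminum fluoride before binding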
Target sequence (O15492 whole entry, looked up): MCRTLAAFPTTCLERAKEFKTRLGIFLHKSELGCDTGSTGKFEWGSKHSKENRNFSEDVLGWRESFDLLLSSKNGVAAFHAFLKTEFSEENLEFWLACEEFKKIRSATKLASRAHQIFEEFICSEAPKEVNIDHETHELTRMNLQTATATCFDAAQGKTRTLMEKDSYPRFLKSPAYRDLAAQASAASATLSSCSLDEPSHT
Target sequence (P09471 whole entry, looked up): as the sequence (P09471 whole entry, looked up) above
RGS8-Gao reg: human RGS8-Galphao interaction regulation; multiplexed bead flow cytometry, RGS8-Galphao binding; actives lie on both sides; actives 0.34% (n = 220,000); response (percent of control binding), % at 10 µM; in the data active = response below about 60% or above about 140%; inactive = in between;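 also: Galphao activated as the GDP aluminium fluoride complex binding bead-coupled RGS8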
Avidin bead fluor: compound fluoresces at 488/530 nm on avidin beads; actives 0.38% (n = 220,000); fluorescence (KMESF) at 10 µM; compound fluorescence 488/530 nm, flow cytometry; stronger effect = higher value; AID 1775; in the data active = fluorescence above about 47
RGS7-Gao: regulators of human RGS7-Galphao interaction; actives 0.35% (n = 220,000); Multiplexed bead flow cytometry, RGS7-Galphao binding; actives lie on both sides; binding response (% of control), % at 10 µM; P09471; in the data active = binding response below about 49% or above about 150%; inconclusive = no clear call, values can overlap the other calls; inactive = in between;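 also: fluorescent Galphao held in activated GDP-AlF4 state binding bead-coupled RGS7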
GSH fluor: GSH bead compound fluorescence profile; GSH beads flow cytometry, compound fluorescence 488/530 nm; stronger effect = higher value; fluorescence (KMESF) at 10 µM; actives 0.25% (n = 190,000); in the data active = fluorescence above about 89;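 also: glutathione beads carrying GST-tagged Bcl family fusion proteins plus one bare bead set; values are compound well signal with DMSO vehicle wells as background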
RGS-Gao: regulators of human RGS4-Galphao interaction; shares compounds with RGS16-Gao HTS; multiplexed bead flow cytometry, RGS–Galpha-o binding; RGS4–Galpha-o binding response, % at 10 µM; actives 99% (n = 1,600); AID 1504;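 also: fluorescently labeled Galpha-o bound to GDP with aluminium fluoride binding biotinylated RGS beads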
Avidin counter: interferes with biotinylated probe binding to avidin beads | shares compounds with RGS16-Gao HTS | streptavidin beads, fluorescein-biotin binding, flow cytometry | inhibition, % at 10 µM | 1,700 tested, under 10 active | AID 1783;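 active = inhibition above 50%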;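 also: median green fluorescence of gated singlet beads compared with DMSO control wells; 0% = DMSO wells and 100% = complete loss of bead fluorescence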
RGS8-Gao single: confirmation of regulators of human RGS8-Galphao interaction. shares compounds with RGS16-Gao HTS. bead-based flow cytometry RGS8-Galphao binding, fluorescence; actives lie on both sides. binding response (% of control), % at 10 µM. actives 3% (n = 1,700). AID 1836; in the data active = binding response below about 72% or above about 130%; inactive = in between;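 also: Galphao activated as GDP AlF4 complex before binding bead RGS8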
RGS7-Gao confirm: RGS7-Galphao interaction regulation, single point confirmation. actives 7.8% (n = 1,700). shares compounds with RGS16-Gao HTS. AID 1837. response (percent of control binding), % at 10 µM. bead-based flow cytometry RGS7-Galphao binding; actives lie on both sides; in the data active = response below about 75% or above about 130%; inactive = in between;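 also: fluorescent Galphao activated with GDP and aluminum fluoride binding bead-coupled RGS7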
RGS16-Gao conf: RGS16-Galphao interaction regulation, single point confirmation; AID 1838; actives 4% (n = 1,700); response (% of control binding), % at 10 µM; bead-based flow cytometry, RGS16-Galphao binding; actives lie on both sides; shares compounds with RGS16-Gao HTS; in the data active = response below about 74% or above about 130%; inactive = in between;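 also: Galphao activated as the GDP aluminium fluoride complex binding bead-coupled RGS16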
RGS4-Gao confirm: RGS4-Galphao interaction regulation, single point confirmation; shares compounds with RGS16-Gao HTS; actives 4% (n = 1,700); binding response (% of control), % at 10 µM; RGS4-Galphao binding, multiplexed bead flow cytometry; actives lie on both sides; in the data active = binding response below about 74% or above about 130%; inactive = in between
RGS19-Gao conf: RGS19-Galphao interaction regulation, single point confirmation; AID 1841; shares compounds with RGS16-Gao HTS; response (percent of control binding), % at 10 µM; bead-based flow cytometry RGS19-Galphao binding; actives lie on both sides; actives 5% (n = 1,700); in the data active = response below about 50% or above about 160%; inactive = in between;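 also: 100% = no compound control and 0% = blank background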
An asterisk follows results filed as active; ? = inconclusive; / = no result shown; [ ] = another dose, or the depositor's remark. This is a sample that favours compounds with a hit; in the whole collection about 1.2% have one here. Unless noted, no rule for the calls is given here.

SMILES	RGS4-Gao reg	RGS16-Gao HTS	RGS8-Gao reg	Avidin bead fluor	RGS7-Gao	GSH fluor	Avidin counter	RGS8-Gao single	RGS7-Gao confirm	RGS16-Gao conf	RGS4-Gao confirm	RGS19-Gao conf	others
CN(C)C(=O)CSC1c2ccccc2C(=O)N1c1ccccc1 (centres undefined)	23*	-8	9.1*	-2	15*	26	-2	104	98	107	101	113
Cn1cccc1/C=N/N1CCN(Cc2cccc3ccccc23)CC1	97	98	100	8	?	/	/	/	/	/	/	/
O=C(CSc1nn(-c2ccc(F)cc2)c(=S)s1)NC(=O)NCc1ccco1	74	19*	76	2	88	19	0	110	105	106	103	96	RGS-Gao=74*
CCC(C)(C)NC(=O)C(c1cccn1C)N(C(=O)Cn1nnc2ccccc21)c1ccccc1OC (centres undefined)	77	24*	68	5	79	16	-1	97	48*	79	60*	59	RGS-Gao=77*
COc1ccc(NC(=S)N2CCN(C(c3ccccc3)c3ccccc3)CC2)cc1OC	105	185*[activator]	130	4	107	11	-4	102	102	102	100	102	RGS-Gao=105*
O=C(N/N=C/c1cn(-c2ccccc2)nc1-c1cccnc1)c1cccnc1	112	104	103	62*	174*[activator]	11	1	100	105	103	101	107	RGS-Gao=112*
O=C(c1cc2n(n1)C(C(F)(F)F)CC(c1ccco1)N2)N1CCN(c2ccccn2)CC1 (centres undefined)	/	/	/	/	/	46	-1	99	99	103	96	119
CC1CN(C(=O)COC(=O)c2ccc(N(C)C)cc2)CC(C)O1 (centres undefined)	90	88	94	9	89	16	/	/	/	/	/	/
CCCn1c(N)c(C(=O)CSc2nc3ccccc3c(=O)n2Cc2ccccc2)c(=O)[nH]c1=O	227*[activator]	354	112	64*	158*[activator]	16	2	89	65*	78	78	48*
Cc1ccc(SCc2cc(=O)n(C)[nH]2)cc1	102	104	103	10	?	17	/	/	/	/	/	/
Cc1ccc(NS(=O)(=O)c2ccc(Br)s2)nc1	102	103	100	12	97	11	/	/	/	/	/	/
O=C(COC(=O)c1ccco1)NCc1ccc2c(c1)OCO2	34*	30	41*	2	?	/	0	112	115	110	112	98
O=C1COc2ccc(N3C(=O)C=CC3=O)cc2N1	95	93	91	9	91	11	/	/	/	/	/	/
CCC(C)NS(=O)(=O)c1ccc(OCC(=O)Nc2ccc3c(c2)OCO3)cc1 (centres undefined)	91	96	100	12	94	13	/	/	/	/	/	/
CC(C)OCC1CC(CC(=O)Nc2ccc([N+](=O)[O-])cc2)C(=O)O1 (centres undefined)	99	101	101	12	95	11	/	/	/	/	/	/
CCn1c(C)cc(/C=C2\SC(=O)N(CC(=O)Nc3ccc(C)c(C)c3)C2=O)c1C	-95*	-95*	6.0*	-2	-28*	14	-1	100	92	97	98	96
N#CC(C(=O)c1ccccc1)=C1SCCS1	102	100	99	3	?	/	/	/	/	/	/	/
O=C(Nc1cnccn1)Nc1ccc(Cl)cc1Cl	/	/	/	/	/	9	1	95	92	96	97	99
COCCN1Cc2cccc(C(=O)NCc3ccccn3)c2C1=O	106	120	109	13	111	14	/	/	/	/	/	/
O=C(N/N=C/c1ccc([N+](=O)[O-])cc1)c1ccc(COc2ccccc2-c2ccccc2)cc1	102	103	100	8	102	15	/	/	/	/	/	/
c1ccc(Cc2cc[n+](Cc3ccccn3)cc2)cc1	96	98	100	6	?	/	/	/	/	/	/	/
CCc1cccc(NC(=O)C(NC(=O)C2CCCCC2)C(C)C)c1 (centres undefined)	94	97	99	12	97	12	/	/	/	/	/	/
Cc1cc(NC(=O)c2ccccc2-c2ccccc2)ccc1Br	108	226*[activator]	124	15	110	4	0	102	102	99	101	91	RGS-Gao=108*
O=c1[nH][nH]c2cc(=O)n(-c3ccc(Cl)cc3)nc12	104	101	102	9	99	24	/	/	/	/	/	/
O=C(CC1NCCN(Cc2ccccc2)C1=O)Nc1ccccc1 (centres undefined)	107	105	102	4	?	/	/	/	/	/	/	/
SMILES	RGS4-Gao reg	RGS16-Gao HTS	RGS8-Gao reg	Avidin bead fluor	RGS7-Gao	GSH fluor	Avidin counter	RGS8-Gao single	RGS7-Gao confirm	RGS16-Gao conf	RGS4-Gao confirm	RGS19-Gao conf	others
COc1ccc(C)cc1-n1nnnc1SCC1CCCO1 (centres undefined)	26*	17*	16*	2	21*	24	-2	108	108	108	106	118
C#Cc1ccc([C@@H]2C=C(C(=O)Nc3ccccc3)O[C@H](OCC)[C@H]2CCCO)cc1	22*	11*	17*	0	12*	18	1	105	101	105	100	100
Cc1cc(N2CCN(C(c3ccccc3)c3ccccc3)CC2)n2ncnc2n1	/	/	/	/	/	55	0	98	86	91	90	75
COc1ccc2nc(Cl)c(C#N)cc2c1	101	115	103	11	97	14	/	/	/	/	/	/
O=C(NCCCN1CCCC1)c1cccc(N2CCCC2=O)c1	18*	1	10*	1	7.6*	25	-1	100	105	100	107	98
CC1=NN(C(C#N)c2ccc(F)cc2)C(C)(C)C1 (centres undefined)	50*	45	58*	4	44*	16	0	104	111	107	109	103
